Results from PubChem BioAssay AID1159580 (chemical genetic matrix, 2015).
The campaign covered roughly 5,500 compounds. About 2,000 (36%) were called active. Another 18% or so got no clear call; they are omitted. Rule as the data show it: active = normalized growth mostly below about 0.91 (no sharp cut-off); inconclusive = no clear call, values can overlap the other calls; inactive = mostly above about 0.92. Some of the results follow.

Assay: chemical genetic growth profiling, strain panel (AID 1159580);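 also: tested at 20 µM; growth read once vehicle control cultures reached saturation at 30 °C; 1 = growth at the plate median or of vehicle wells; lower values mean less growth of the strain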
Settings: S. cerevisiae deletion strains, growth OD

Measured: normalized growth

CCN(CC)CCNC(C(=O)OCCC(C)C)c1ccccc1 (stereo unspecified)
inactive: locus YHR030C, strain SLT2, active compounds read low 0.984 | locus YHR079C, strain IRE1, active compounds read low 0.986 | locus YJL095W, strain BCK1, active compounds read low 0.979 | locus YJR066W, strain TOR1, active compounds read low 0.913 | locus YLR113W, strain HOG1, active compounds read low 1.03 | locus YNL183C, strain NPR1, active compounds read low 0.916 | locus YOR231W, strain MKK1, active compounds read low 0.978 | locus YPL256C, strain CLN2, active compounds read low 0.964

O=[N+]([O-])c1ccc2nc(N3CCNCC3)ccc2c1
inactive: locus YAL013W, strain DEP1, active compounds read low 0.999 | locus YAL040C, strain CLN3, active compounds read low 0.985 | locus YCL061C, strain MRC1 (second series), active compounds read low 0.995 | locus YDR150W, strain NUM1, active compounds read low 0.994 | locus YDR363W, strain ESC2, active compounds read low 1.04 | locus YER002W, strain NOP16, active compounds read low 1.01 | locus YGR078C, strain PAC10, active compounds read low 1 | locus YMR307W, strain GAS1, active compounds read low 1 | locus YNL175C, strain NOP13, active compounds read low 1 | locus YNL197C, strain WHI3, active compounds read low 1 | locus YNL224C, strain SQS1, active compounds read low 1.01 | locus YOR083W, strain WHI5 (second series), active compounds read low 1.01 | locus YPL241C, strain CIN2, active compounds read low 1.01
